The values below come from PubChem BioAssay (NCATS).

The source made the active and inactive calls.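 Rule for the calls: active = compounds whose dose series gives a full or clear partial fitted curve of increased nuclear translocation; inconclusive = weak partial curve or effect only at the top dose; inactive = no dose-dependent translocation response.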 A value given as a limit tells only on which side of the number the result lay.
Potency is the fitted concentration of half-maximal effect.

In this assay the target is Glucocorticoid receptor (Homo sapiens) (UniProt P04150). Kind of assay: GR-GFP Redistribution (AID 450). The note with it: U2OS GR-GFP nuclear translocation, laser cytometry, 2 h; series mostly up to 20.6 µM.
Sequence of Glucocorticoid receptor (Homo sapiens) (P04150 whole entry, looked up): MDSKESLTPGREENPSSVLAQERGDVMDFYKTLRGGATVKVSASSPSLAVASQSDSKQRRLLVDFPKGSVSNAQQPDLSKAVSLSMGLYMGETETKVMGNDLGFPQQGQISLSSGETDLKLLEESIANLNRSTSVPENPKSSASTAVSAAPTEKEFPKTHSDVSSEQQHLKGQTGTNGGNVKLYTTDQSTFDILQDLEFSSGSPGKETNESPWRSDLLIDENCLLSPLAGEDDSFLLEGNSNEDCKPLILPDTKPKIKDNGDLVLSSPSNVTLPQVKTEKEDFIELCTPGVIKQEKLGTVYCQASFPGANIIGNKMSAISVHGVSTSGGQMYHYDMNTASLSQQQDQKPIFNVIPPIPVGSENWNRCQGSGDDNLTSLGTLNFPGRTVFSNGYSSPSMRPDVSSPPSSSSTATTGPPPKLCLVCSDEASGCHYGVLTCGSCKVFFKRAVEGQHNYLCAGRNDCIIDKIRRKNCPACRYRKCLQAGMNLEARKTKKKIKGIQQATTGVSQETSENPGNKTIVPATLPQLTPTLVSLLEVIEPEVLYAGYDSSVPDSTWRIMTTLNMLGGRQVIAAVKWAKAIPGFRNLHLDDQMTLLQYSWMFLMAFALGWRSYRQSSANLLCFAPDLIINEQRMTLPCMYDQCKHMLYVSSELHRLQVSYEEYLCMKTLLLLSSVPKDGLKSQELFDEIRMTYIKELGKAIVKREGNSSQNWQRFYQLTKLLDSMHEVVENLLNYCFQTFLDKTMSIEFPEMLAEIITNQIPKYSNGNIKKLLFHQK
Take `CC(=O)C1=C(O)C(=O)N(c2cccc(C(=O)O)c2)C1c1ccccc1F` (stereo not given): the Potency is > 20.6 µM (inactive).

For `Cn1ncc(N=Cc2ccccc2O)c1C(=O)N1CCOCC1`, the Potency was > 20.6 µM (inactive).

In the case of `CSC1=C(C#N)C(C)CC(=O)N1` (stereo not given), the Potency is > 20.6 µM (inactive).

On to `Cc1ccc(C2CC(c3cccs3)n3nc(N)nc3N2)cc1` (stereo not given), for which the Potency was > 20.6 µM (inactive).

In the case of `Cc1cc(C)n(C(=O)CSc2nc3ccccc3o2)n1`, the Potency was > 20.6 µM (inactive).

For the molecule `Cc1cc(C)n(-c2ncnc3sc(C)c(C)c23)n1`, the Potency was > 20.6 µM (inactive).

With `CN(C)c1nc2n(c(=S)n1)CCS2`, the Potency was > 20.6 µM (inactive).

In the case of `CCc1nc(N2CCN(C(=O)c3ccccc3)CC2)c(C#N)c2c1COC(C)(C)C2`, the Potency is > 20.6 µM (inactive).

In the case of `Cc1cc(=O)[nH]c(COc2ccccc2)n1`, the Potency was > 20.6 µM (inactive).

Turning to `O=C(CN1C(=O)c2ccccc2S1(=O)=O)NCCSCc1ccco1`, the Potency was > 20.6 µM (inactive).

As to `CC(=O)N=C(N)Sc1nc2ccccc2[nH]1`, the Potency was > 20.6 µM (inactive).

As for `N#CCCSCc1ccc(OCC(=O)O)cc1`, the Potency was > 20.6 µM (inactive).

In the case of `c1ccc(OCc2nn3c(-c4cccnc4)nnc3s2)cc1`, the Potency was > 20.6 µM (inactive).

Turning to `CCOC(=O)c1ccc(N2CC(O)=C(c3nc4ccccc4c(=O)[nH]3)C2=N)cc1`, the Potency is > 20.6 µM (inactive).

On to `Cc1cc(C)c2c(N)c(C(=O)c3ccccc3)oc2n1`, for which the Potency is > 20.6 µM (inactive).
